PubChem BioAssay AID1159580 (chemical genetic matrix, 2015)
Where “and” joins values, the source holds several entries; their conditions need not be identical. Equal values may be shown once. In all, about 5,500 compounds went through this assay and about 2,000 (36%) were called active. Roughly 18% stayed inconclusive and do not appear here. Rule as the data show it: active = normalized growth mostly below about 0.91 (no sharp cut-off); inconclusive = no clear call, values can overlap the other calls; inactive = mostly above about 0.92. The list shows a part of the results.

Assay: chemical genetic growth profiling, strain panel (AID 1159580);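 also: tested at 20 µM; growth read once vehicle control cultures reached saturation at 30 °C; 1 = growth at the plate median or of vehicle wells; lower values mean less growth of the strain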
Conditions: S. cerevisiae deletion strains, growth OD

Measured: normalized growth

CNCCC=C1c2ccccc2CCc2ccccc21
inactive: locus YAL013W, strain DEP1, hits give low values 1.01 | locus YAL021C, strain ccr4, hits give low values 0.919 | locus YAL030W, strain snc1, hits give low values 0.975 | locus YAL040C, strain CLN3, hits give low values 1.01 | locus YBL061C, strain skt5, hits give low values 0.983 | locus YBR009C, strain hhf1, hits give low values 0.989 | locus YBR021W, strain FUR4, hits give low values 1.02 | locus YBR023C, strain chs3, hits give low values 0.956 | locus YBR171W, strain sec66, hits give low values 0.952 | locus YBR229C, strain ROT2, hits give low values 1.01 | locus YBR231C, strain swc5, hits give low values 0.996 | locus YBR279W, strain paf1, hits give low values 0.971 | locus YCL011C, strain gbp2, hits give low values 0.965 | locus YCL016C, strain dcc1, hits give low values 0.946 | locus YCL029C, strain bik1, hits give low values 1.04 | locus YCL061C, strain MRC1 (second series), hits give low values 0.998 | locus YCL061C, strain MRC1, hits give low values 0.981 | locus YCL069W, strain vba3, hits give low values 0.976 | locus YCR088W, strain abp1, hits give low values 0.978 | locus YDL005C, strain med2, hits give low values 0.955 | locus YDL035C, strain GPR1, hits give low values 1 | locus YDL040C, strain nat1, hits give low values 0.974 | locus YDL074C, strain BRE1, hits give low values 1.03 | locus YDL101C, strain DUN1, hits give low values 1.02 | locus YDL134C, strain PPH21, hits give low values 1.01 | locus YDL185W, strain tfp1, hits give low values 1.02 | locus YDL192W, strain arf1, hits give low values 1.02 | locus YDR001C, strain nth1, hits give low values 0.986 | locus YDR069C, strain doa4, hits give low values 0.929 | locus YDR101C, strain arx1, hits give low values 1.03 | locus YDR137W, strain rgp1, hits give low values 1.1 | locus YDR150W, strain NUM1, hits give low values 1.01 and 1 | locus YDR159W, strain sac3, hits give low values 0.955 | locus YDR162C, strain NBP2, hits give low values 1 | locus YDR195W, strain ref2 1 | locus YDR297W, strain sur2, hits give low values 0.99 | locus YDR318W, strain mcm21, hits give low values 1.03 | locus YDR334W, strain swr1, hits give low values 0.957 | locus YDR335W, strain msn5, hits give low values 0.963 | locus YDR363W, strain ESC2, hits give low values 0.951 | locus YDR388W, hits give low values 1.02 | locus YDR392W, strain spt3, hits give low values 0.939 | locus YDR502C, strain sam2, hits give low values 1.03 | locus YEL003W, strain gim4, hits give low values 0.972 | locus YEL037C, strain rad23, hits give low values 0.967 | locus YEL061C, strain CIN8 (second series), hits give low values 0.972 | locus YEL061C, strain CIN8, hits give low values 1.01 | locus YER002W, strain NOP16, hits give low values 1.03 | locus YER015W, strain faa2, hits give low values 0.978 | locus YER016W, strain bim1, hits give low values 0.97 | locus YER110C, hits give low values 1.01 | locus YER111C, strain swi4, hits give low values 0.953 | locus YER155C, strain BEM2 (second series), hits give low values 0.917 | locus YER155C, strain BEM2, hits give low values 1 | locus YER167W, strain BCK2, hits give low values 1 | locus YFR010W, strain ubp6, hits give low values 0.958 | locus YGL078C, strain dbp3, hits give low values 1.01 | locus YGL086W, strain mad1, hits give low values 1.01 | locus YGL167C, strain pmr1, hits give low values 0.971 | locus YGL173C, strain kem1, hits give low values 0.968 | locus YGL227W, strain vid30, hits give low values 0.966 | locus YGL240W, strain doc1, hits give low values 1.01 | locus YGL248W, strain PDE1, hits give low values 1.01 | locus YGL253W, strain hxk2, hits give low values 0.981 | locus YGR078C, strain PAC10, hits give low values 1.03 and 0.991 | locus YGR135W, strain pre9, hits give low values 1.02 | locus YGR229C, strain SMI1, hits give low values 1.03 and 0.97 | locus YGR252W, strain gcn5, hits give low values 1.14 | locus YHR013C, strain ard1, hits give low values 0.885 | locus YHR027C, strain rpn1, hits give low values 0.978 | locus YHR030C, strain SLT2, hits give low values 1.01 and 0.966 | locus YHR079C, strain IRE1 (second series), hits give low values 1.03 | locus YHR079C, strain IRE1, hits give low values 0.974 | locus YHR094C, strain hxt1, hits give low values 1.01 | locus YHR129C, strain ARP1, hits give low values 1.01 | locus YHR142W, strain chs7, hits give low values 0.961 | locus YHR200W, strain rpn10, hits give low values 1.02 | locus YIL066C, strain RNR3, hits give low values 1.02 | locus YIL073C, strain SPO22, hits give low values 1.09 | locus YIL125W, strain kgd1, hits give low values 1.01 | locus YIR030C, strain dcg1, hits give low values 1.02 | locus YJL092W, strain hpr5, hits give low values 0.991 | locus YJL095W, strain BCK1 (second series), hits give low values 0.965 | locus YJL095W, strain BCK1, hits give low values 1.01 and 0.961 | locus YJL115W, strain asf1, hits give low values 0.961 | locus YJL129C, strain trk1, hits give low values 0.978 | locus YJL134W, strain LCB3, hits give low values 1.01 | locus YJL154C, strain vps35, hits give low values 0.973 | locus YJL164C, strain tpk1, hits give low values 0.978 | locus YJL166W, strain qcr8, hits give low values 0.989 | locus YJL168C, strain set2, hits give low values 1.01 | locus YJL187C, strain SWE1 (second series), hits give low values 1.02 | locus YJR043C, strain POL32, hits give low values 1.02 | locus YJR066W, strain TOR1, hits give low values 0.923
active: locus YAL026C, strain drs2, hits give low values 0.854
